Bioassay records: PubChem, Broad Institute
aSyn UTR act: Activators via SNCA 5'UTR binding, MLPCN | alpha-synuclein 5'UTR reporter, activators screen | activity score, % (tested at 7.5 µM), hits read low | actives 7.1% (n = 300,000); in the data active = activity score below about -60%
* = called active by the depositor. Not all results are given here.

SMILES	aSyn UTR act
CC1(C)CC(=O)C=C(c2ccc3[nH]ccc3c2)C1	-65*
CSc1ccccc1-c1nnc(-c2ccc(Cl)cc2Cl)o1	-109*
O=C(Nc1nc2ccccc2s1)c1cccc(S(=O)(=O)N2CCc3ccccc32)c1	-64*
O=c1oc2cc(O)c(Cl)cc2c2ccccc12	-88*
CC1CCc2nc(NC(=O)C3CC3)sc2C1 (stereo not drawn)	-138*
COc1cccc(NC(=O)N2CCc3ccccc3C2)c1	-104*
COc1cnc(-c2ccccn2)nc1N(C)c1ccccc1	89
Cc1cc(NC(=O)CSc2cn(CCNC(=O)c3ccc(Cl)cc3)c3ccccc23)no1	-90*
O=C(/C=C/Sc1ccc(C(F)(F)F)cn1)c1ccccc1	-72*
COc1cccc(NC(=O)c2ccc(-c3ccccc3[N+](=O)[O-])o2)c1	-100*
COc1ccc(C(=O)/C=C/Nc2ccc([N+](=O)[O-])cc2)cc1	-106*
COc1ccc(-c2nn(-c3ccccc3)cc2/C=N/NC(N)=S)cc1OC	90
Cc1ccc(C(=O)CC(=O)c2ccc(C)cc2O)cc1	-95*
FC(F)(F)c1cc(-c2ccco2)nc(N2CCN(c3ccccc3)CC2)n1	-65*
Clc1c(CSc2nc3ccccc3o2)nc2sccn12	-117*
CCOC(=O)c1cc2c(C)n(-c3ccc(C)cc3)c(C)c2ccc1=O	-64*
Cc1cc(N/C=C/C(=O)c2ccccc2)ccc1Br	-78*
COc1ccc2c(C)nc(Nc3nc(C)c(C)c(=O)[nH]3)nc2c1	103
COc1cc(Cl)ccc1OCc1cc(C(=O)NC(C)Cc2cnccn2)no1 (stereo not drawn)	-145*
N#Cc1cc2c(nc1SCC(=O)Nc1sc3c(c1C#N)CCC3)CCCCCC2	-93*
CC(=O)c1ccc(N2CCN(C(=O)c3ccco3)CC2)c(F)c1	-98*
COc1cc(/C=C2\Oc3cc(O)ccc3C2=O)ccc1O	-194*
CSCC(=O)N1CCC(n2nccc2NC(=O)c2ccc3c(c2)OCO3)CC1	-110*
O=C1/C(=C/Nc2cccc([N+](=O)[O-])c2)CCc2ccccc21	-186*
Cc1ccc(OCC(=O)Nc2ccc(F)cc2)cc1	-96*
SMILES	aSyn UTR act
CCOC(=O)c1sc(NC(=O)CCc2ccccc2)nc1C	-146*
Cc1cccc(N/N=C(\C(N)=O)C2=NC(C)(C)Cc3ccccc32)c1	59
CS(=O)(=O)c1nc(S(=O)(=O)c2ccc(Cl)cc2)c(N2CCC3(CC2)OCCO3)s1	-156*
CCn1c(SCC(=O)c2cc(C)n(CC3CCCO3)c2C)nc2ccccc21 (stereo not drawn)	-119*
Cc1ccc(OCC(=O)N2CCc3ccccc32)cc1	-121*
COC(=O)c1ccccc1NC(=O)c1noc2c1CCCC2	-79*
Cc1nn(Cc2cccc(F)c2)c(C)c1NC(=O)c1ccc(COc2ccccc2Cl)cc1	69
CCc1nnc(NC(=S)Nc2ccccc2)s1	-124*
c1ccc(Oc2nc(-c3ccccn3)nc3ccccc23)cc1	-64*
Cc1ccc(COC(=O)c2cc([N+](=O)[O-])ccc2N2CCOCC2)cc1	68
Fc1ccc2nc(Nc3nc4c(F)cc(F)cc4s3)sc2c1	-211*
Clc1ccccc1OCc1nc(-c2ccc(Br)o2)no1	-83*
CCOC(=O)C1CCCCN1C(=O)CCc1c(C)nc2ncnn2c1C (stereo not drawn)	61
CCOc1ccc(C2CC(c3ccc(CC)cc3)Nc3nc(N)nn32)cc1 (stereo not drawn)	-65*
Cc1nnsc1S(=O)c1ccc(Cl)cc1 (stereo not drawn)	-99*
O=C(NC(=S)NC1CCCC1)c1ccccc1	-126*
O=C(c1ccco1)n1nc(-c2ccc(Cl)cc2)nc1NCc1ccco1	-176*
O=C(/C=C/Nc1cccc([N+](=O)[O-])c1)c1cccs1	-279*
Fc1ccc(/C=N/Nc2nccnc2Cl)cc1	-120*
COc1ccc(C(=O)/C=C/c2ccc(OC)cc2OC)c(O)c1	-283*
CN(N=Nc1ccc([N+](=O)[O-])cc1)c1ccccc1	-112*
O=C(/C=C/c1ccc(Cl)cc1Cl)NC(=S)Nc1ccc(CN2CCOCC2)cc1	-71*
Cc1cc2nc(-c3ccc(SCc4ccc(C#N)cc4)nc3)[nH]c2cc1C	-105*
CCC(=O)N1CCc2cc(-c3csc(NC(=O)c4ccco4)n3)ccc21	-77*
CNCc1cc(Cl)cc(OC)c1OC(C)C	-81*
SMILES	aSyn UTR act
O=C(NCCSCc1ccco1)Nc1cccc(Cl)c1	-126*
CCCN1Cc2cccc(C(=O)Nc3ccc(-c4nc5ccccc5[nH]4)cc3)c2C1=O	-62*
CCc1nnc(NC(=O)CSc2ccc(-c3ccc(C)cc3)nn2)s1	-70*
CNC(C)C#Cc1ccc2c(=O)c3c(OC)cccc3oc2c1 (stereo not drawn)	-66*
COc1ccc(NC(=O)c2cc3cc(OC)ccc3oc2=N)cc1	-63*
Cc1ccc2[nH]c(=O)c(-c3nc4cc(C)ccn4c3NCc3ccco3)cc2c1	-78*
O=C(COC(=O)c1ccc(O)cc1)Nc1cccc(S(=O)(=O)N2CCCCC2)c1	29
